Shown are actives, neighbours in structure and some others; about 4% of the full set was active somewhere.
Mdm2 MdmX PPI = disrupts the human Mdm2-MdmX interaction; O15151+Q00987; SaOS-2 split-luciferase Mdm2/MdmX complementation, luminescence; inhibition, % at 8 µM; 330,000 tested, 3% active;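 active = inhibition of at least 50% at 8 µM in the primary screen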
Target sequence (O15151 whole entry, looked up): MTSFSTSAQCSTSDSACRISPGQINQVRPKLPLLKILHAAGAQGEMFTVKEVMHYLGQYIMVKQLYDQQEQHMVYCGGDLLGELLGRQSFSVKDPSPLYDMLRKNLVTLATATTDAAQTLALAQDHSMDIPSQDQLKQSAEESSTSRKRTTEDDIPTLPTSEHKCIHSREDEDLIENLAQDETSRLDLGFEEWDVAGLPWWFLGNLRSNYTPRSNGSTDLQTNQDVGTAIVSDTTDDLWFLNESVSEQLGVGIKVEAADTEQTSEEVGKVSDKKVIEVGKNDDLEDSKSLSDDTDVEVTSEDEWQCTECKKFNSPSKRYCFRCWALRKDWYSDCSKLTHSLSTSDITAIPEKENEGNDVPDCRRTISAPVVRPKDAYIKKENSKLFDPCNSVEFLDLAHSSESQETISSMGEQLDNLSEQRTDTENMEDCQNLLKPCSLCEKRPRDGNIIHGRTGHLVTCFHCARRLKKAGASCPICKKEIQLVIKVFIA
Target sequence (Q00987 whole entry, looked up): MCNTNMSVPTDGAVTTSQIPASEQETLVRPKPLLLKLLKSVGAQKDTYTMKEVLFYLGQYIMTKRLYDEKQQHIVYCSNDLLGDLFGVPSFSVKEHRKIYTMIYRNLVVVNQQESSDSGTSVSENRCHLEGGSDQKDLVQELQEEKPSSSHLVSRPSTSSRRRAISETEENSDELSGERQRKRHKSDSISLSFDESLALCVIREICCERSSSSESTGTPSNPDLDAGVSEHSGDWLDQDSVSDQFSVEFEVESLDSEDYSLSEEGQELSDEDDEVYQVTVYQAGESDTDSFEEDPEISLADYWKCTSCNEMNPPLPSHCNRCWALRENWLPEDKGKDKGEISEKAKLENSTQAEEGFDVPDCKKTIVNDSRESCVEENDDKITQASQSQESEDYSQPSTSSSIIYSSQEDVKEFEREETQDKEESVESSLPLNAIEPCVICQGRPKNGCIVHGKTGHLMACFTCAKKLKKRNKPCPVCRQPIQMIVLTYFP
Beta apoptosis = blocks beta cell apoptosis; INS-1E cytokine-induced death, ATP luminescence, 48 h; percent of positive-control rescue, neutral wells zero; protection from apoptosis, % (test concentration not listed); 300,000 tested, 0.8% active;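 active = Every replicate reaches about 75%, or at least half do and their mean reaches it too, limit read from the data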;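 note: 0% = cytokine-treated negative control wells and 100% = positive control rescue; higher means more ATP so stronger rescue from cytokine killing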
PAX8 inh HTS = lowers PAX8-driven luciferase in RMG-I cells; inhibition, % at 12.6 µM; 360,000 tested, 1.2% active; RMG-I TPO-luciferase reporter, SteadyGlo, 24 h;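 active = mean replicate inhibition at least 60% with every replicate also reaching 60%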;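 note: luciferase light reporting Pax8 driven TPO promoter activity; plate controls were median of neutral control wells for no effect and mitoxantrone controls for full effect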
CSC inhib = cancer stem cell inhibition; cancer stem cell-like cells viability, luminescence; inhibition, % at 7.5 µM; 300,000 tested, 1.1% active; in the data active = inhibition above about 75%; tested in HMLE shEcad cells
Shn3 3UTR inh = Schnurri-3 reporter inhibition in Clone20 osteoblasts | Clone20 osteoblast Shn3 3'UTR firefly luciferase, 24 h | inhibition, % at 12.5 µM | 360,000 tested, 0.52% active;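 active = mean inhibition of at least 75% with every replicate also reaching 75%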;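 note: 0% = median of neutral control wells and 100% = pilot-screen positive control compound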
Gli-Sufu antag = antagonists of Gli-Sufu signaling; Sufu-KO-LIGHT fibroblasts, Gli luciferase reporter luminescence; inhibition, % at 5 µM; 340,000 tested, 0.74% active;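 active = inhibition above about 55%, limit read from the data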;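 note: 0% = DMSO-treated cells and 100% = wells with medium but no cells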
Gli antag conf = confirmation of Gli-SUFU pathway antagonists | AID 602428 | 2,500 tested, 40% active | Sufu-KO-LIGHT cells, Gli luciferase reporter, luminescence | inhibition, % at 5 µM | shares compounds with Gli-Sufu antag;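 active = mean inhibition at 5 µM reaching about 45%, limit read from the data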;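 note: plate controls were DMSO-treated cells for no effect and wells lacking cells for full effect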
Gli cytotox = cytotoxic in Gli-SUFU antagonist counter-screen; 2,500 tested, 32% active; cytotoxicity, % at 5 µM; Sufu-KO-LIGHT cells cytotoxicity, ATP luminescence; shares compounds with Gli-Sufu antag; AID 651994;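 active = mean cytotoxicity at 5 µM above about 25%, limit read from the data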;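 note: cells exposed to compound overnight for roughly 16 to 18 hours; plate controls were DMSO wells with cells for no effect and medium without cells for full effect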
Wnt3a counter = Wnt3a reporter inhibition counter-screen; shares compounds with Gli-Sufu antag; Wnt-LIGHT cells, Wnt3a-driven luciferase reporter, luminescence; inhibition, % at 6.25 µM; 2,500 tested, 20% active;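 active = mean inhibition above about 25%, limit read from the data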
The depositor's hits bear a star.

What do the screens show for `C=C1C(=O)OC2C=C(CO)C3OC3C3OC3(C)CC(OC(=O)/C(=C/C)COC(C)=O)C12` (stereo not drawn)?
PAX8 inh HTS: 83.0*; Shn3 3UTR inh: 93.3*; Gli-Sufu antag: 68.3*; Gli antag conf: 61.4*; Gli cytotox: 19.2; Wnt3a counter: 57.4*

How did CC1Cc2cc(S(=O)(=O)N3CCC(C(=O)N4CCN(c5ccccc5F)CC4)CC3)ccc2N1C(=O)C1CC1 (stereo not drawn) do in these assays?
Mdm2 MdmX PPI: 46.9; Beta apoptosis: 74.9*; PAX8 inh HTS: 35.9; CSC inhib: 15.4; Shn3 3UTR inh: 81.4; Gli-Sufu antag: 54.4; Gli antag conf: 62.1*; Gli cytotox: 24.1; Wnt3a counter: 5.5

Results for Cc1nnc(C)c2c(C)n(-c3ccccc3)c(C)c12 ?
Mdm2 MdmX PPI: -27.8; PAX8 inh HTS: 8.7; Shn3 3UTR inh: 22.9; Gli-Sufu antag: 59.0*; Gli antag conf: 37.5; Gli cytotox: 13.7; Wnt3a counter: -14.9

What do the screens show for `Cc1cc(=O)oc(C)c1C(=O)NCCN1CCOCC1`?
Mdm2 MdmX PPI: 19.6; Beta apoptosis: -0.7; PAX8 inh HTS: -6.5; CSC inhib: -6.3; Shn3 3UTR inh: 7.2; Gli-Sufu antag: 71.6*; Gli antag conf: 28.3; Gli cytotox: -6.1; Wnt3a counter: 25.5*

Results for C=CCN(C(=O)Cn1nc(C)n2c(cc3cc(C)ccc32)c1=O)c1ccccc1 ?
Mdm2 MdmX PPI: 21.4; Beta apoptosis: 10.2; PAX8 inh HTS: -4.4; CSC inhib: -11.3; Shn3 3UTR inh: -6.2; Gli-Sufu antag: 63.4*; Gli antag conf: 24.3; Gli cytotox: 18.0; Wnt3a counter: -24.5

Results for COc1cccc([C@@H]2Oc3ccc(OC)cc3C(=O)[C@H]2OC(=O)N[C@H](C)C2CCCCC2)c1 ?
Mdm2 MdmX PPI: 43.4; Beta apoptosis: 0.9; CSC inhib: -4.0

Results for CO[C@@H]1CN(C)C(=O)c2cc(NC(=O)c3cc(C)on3)ccc2OC[C@@H](C)N(S(=O)(=O)c2ccccc2)C[C@H]1C ?
PAX8 inh HTS: -6.4

What do the screens show for `CC(NC(=O)c1cc2c(=O)n3ccccc3nc2n(CC2CCCO2)c1=N)c1ccccc1` (stereo not drawn)?
Mdm2 MdmX PPI: 17.9; Beta apoptosis: 4.6; PAX8 inh HTS: -7.9; CSC inhib: 4.9; Shn3 3UTR inh: 25.2; Gli-Sufu antag: 59.1*; Gli antag conf: 29.9; Gli cytotox: 10.8; Wnt3a counter: -53.0

What do the screens show for `COc1cccc(NC(=O)Nc2ccc3c(c2)C(=O)N(C)[C@H]2CC[C@H](CC(=O)NCCc4ccccc4)O[C@H]2CO3)c1`?
PAX8 inh HTS: 16.8

Results for COc1ccc(SN=C2C(C)=CC(=O)C=C2C)cc1 ?
Mdm2 MdmX PPI: 14.9; Beta apoptosis: -12.9; PAX8 inh HTS: 11.6; CSC inhib: -15.1; Shn3 3UTR inh: 13.7; Gli-Sufu antag: -1.4

What do the screens show for `COc1cc(NC(=O)CSc2nc(C)cc(C)n2)cc(OC)c1OC`?
Mdm2 MdmX PPI: 10.4; Beta apoptosis: -13.9; PAX8 inh HTS: -1.4; CSC inhib: -1.0; Shn3 3UTR inh: 36.2; Gli-Sufu antag: 52.2; Gli antag conf: 10.1; Gli cytotox: 2.7; Wnt3a counter: -9.2

Results for C[C@@H]1CN([C@@H](C)CO)C(=O)Cc2cc(NS(C)(=O)=O)ccc2O[C@H]1CN(C)C(=O)Nc1cccc2ccccc12 ?
PAX8 inh HTS: 27.7

Results for S=C(Nc1ccc(Cl)cc1)NC1CC2CCCC(C1)N2C1CC1 (stereo not drawn) ?
Mdm2 MdmX PPI: -0.4; Beta apoptosis: -6.0; CSC inhib: -14.5; Shn3 3UTR inh: 9.1; Gli-Sufu antag: 4.9

How did C[n+]1c2n(c3ccccc31)N=C(c1ccc(Cl)cc1)CS2 do in these assays?
Mdm2 MdmX PPI: 11.6; Beta apoptosis: 75.8*; PAX8 inh HTS: 28.6; CSC inhib: 12.4; Shn3 3UTR inh: 14.7; Gli-Sufu antag: 61.4*; Gli antag conf: 65.6*; Gli cytotox: 37.4*; Wnt3a counter: -8.6

Results for Cc1cc(C)c2c(=O)n(CC(=O)N3CCC(N4CCCCC4)CC3)sc2n1 ?
Mdm2 MdmX PPI: -8.9; Beta apoptosis: -2.4; PAX8 inh HTS: -33.4; CSC inhib: -6.7; Shn3 3UTR inh: -14.7; Gli-Sufu antag: 0.3

What do the screens show for `O=C(NC1Cc2ccccc2C1)[C@@H]1[C@@H](CO)[C@@H]2Cn3c(cccc3=O)[C@H]1N2Cc1ccccc1F`?
PAX8 inh HTS: -4.8

What do the screens show for `CCC[N+]1(CC#CCC(c2ccccc2)c2ccccc2)CCCCC1`?
Mdm2 MdmX PPI: 49.1; Beta apoptosis: 104.9*; PAX8 inh HTS: inconclusive; CSC inhib: 34.0; Shn3 3UTR inh: 80.8; Gli-Sufu antag: 84.2*; Gli antag conf: 87.7*; Gli cytotox: 49.0*; Wnt3a counter: 36.0*

How did CC1(C)Cc2c(cnn2-c2ccccc2)C(NC(=O)c2ccc[n+]([O-])c2)C1 (stereo not drawn) do in these assays?
Mdm2 MdmX PPI: 0.5; Beta apoptosis: -1.9; CSC inhib: 1.3; Shn3 3UTR inh: 8.4; Gli-Sufu antag: 50.6; Gli antag conf: 21.4; Gli cytotox: 8.1; Wnt3a counter: 17.0

How did COc1cc(/C=N/NC(=O)c2cc(-c3ccccc3)nc3ccccc23)ccc1O do in these assays?
Mdm2 MdmX PPI: 15.2; Beta apoptosis: 5.6; PAX8 inh HTS: 10.2; CSC inhib: -5.3; Shn3 3UTR inh: 1.2; Gli-Sufu antag: 58.8*; Gli antag conf: 11.4; Gli cytotox: 15.2; Wnt3a counter: -98.2

Results for COc1cccc(CN(C)C(=O)c2cc(COc3ccc4ncccc4c3)on2)c1 ?
Mdm2 MdmX PPI: 7.2; Beta apoptosis: 76.5*; PAX8 inh HTS: 4.6; CSC inhib: 8.1; Shn3 3UTR inh: 81.3; Gli-Sufu antag: 56.9*; Gli antag conf: 57.4*; Gli cytotox: 19.6; Wnt3a counter: 27.3*

Results for C[C@H](CO)N1C[C@H](C)[C@H](CN(C)C(=O)Cc2ccccc2)Oc2cc(-c3ccccc3)ccc2S1(=O)=O ?
PAX8 inh HTS: 2.9

How did O=C(CC1SC(=Nc2ccc(OC(F)F)cc2)N(CCC2=CCCCC2)C1=O)Nc1ccccc1F (stereo not drawn) do in these assays?
Mdm2 MdmX PPI: 24.3; PAX8 inh HTS: 11.5; Shn3 3UTR inh: 78.0; Gli-Sufu antag: 20.0

Results for O=C(c1cnccn1)N1CC(=O)N2[C@@H](CO)[C@@H](c3ccc(C#CC4CCCCC4)cc3)[C@@H]2C1 ?
PAX8 inh HTS: 15.8

What do the screens show for `C/C(=N\NC(=O)C12CCC(C)(C(=O)O1)C2(C)C)c1ccccc1O` (stereo not drawn)?
Mdm2 MdmX PPI: 44.9; Beta apoptosis: 8.6; PAX8 inh HTS: 8.7; CSC inhib: -5.0; Shn3 3UTR inh: 41.4; Gli-Sufu antag: -1.0

What do the screens show for `CC(=O)OCc1cc(-c2nc3ccccc3[nH]c2=O)nn1-c1ccc(Cl)cc1`?
Mdm2 MdmX PPI: -0.4; Beta apoptosis: 1.3; PAX8 inh HTS: 7.8; CSC inhib: -0.6; Shn3 3UTR inh: 19.4; Gli-Sufu antag: 51.9; Gli antag conf: 11.0; Gli cytotox: 1.6; Wnt3a counter: -28.0

Results for Cc1ccc(S(=O)(=O)n2ccc3cccnc32)cc1 ?
Mdm2 MdmX PPI: 20.7; Beta apoptosis: -8.5; PAX8 inh HTS: 18.0; CSC inhib: -9.5; Shn3 3UTR inh: -8.5; Gli-Sufu antag: 12.7

Bioassay records as filed in PubChem.
